# From PubChem BioAssay (Tox21)
# Records with an inconclusive call do not appear. Calls of active or inactive are those of the source. The call rests on the fitted dose curve.
# Target: D(2) dopamine receptor (Homo sapiens) (UniProt P14416)
# Assay: Dopamine D2 receptor (DRD2) small molecule agonists, cell-based qHTS assay (AID 1963594); further: nearly all actives have a fitted effect of over 35% in size
# Conditions: HEK293-DRD2 cAMP HTRF, agonist mode, 30 min; series mostly up to 92.4 µM; activation: at the top concentration
# Text: National Center for Advancing Translational Sciences [NCATS]
# Division of Preclinical Innovation [DPI]
# U.S. Environmental Protection Agency [EPA]
# National Institutes of Environmental Health Sciences [NIEHS]
# National Toxicology Program [NTP]
# U.S. Food and Drug Administration [FDA]
# DRD2 is the D2 subtype of the dopamine receptor, which is coupled to Gi subtype of G protein-coupled receptor. This G protein-coupled receptor inhibits adenylyl cyclase activity. The DRD2-HEK293 cell line stably expressing D2 dopamine receptor can be used for screening agonists and antagonists of interactions between D2 and its ligands. The Hek293-DRD2 cAMP assay is based on HTRF technology. It measures changes of cAMP accumulation in response to Gi coupled GPCR activation or inhibition.
# Tox21 Assay Protocol Summary:
# DRD2-Hek293 cells were dispensed at 600 cells/3uL/well in 1536-well white plates using a Multidrop Dispenser. After the assay plates were incubated at a 37 C/5% CO2 incubator for 24 h, 1 uL of Ro20-1724 at final concentration of 0.1 mM was transferred to the assay plate by a Flying Reagent Dispenser. Following Ro20-1724 addition, 23 nL of compound dissolved in DMSO, positive controls or DMSO only was added to the assay plates via Wako pintool station. The assay plates were incubated at room temperature for 10 min. Next, 1 uL of NKH477 at 200nM was added into the plates. After the assay plates were incubated at room temperature for an additional 30 min, 2.5 ul/well of cAMP-d2 and 2.5 ul/well of anti-cAMP-cryptate were added respectively into the assay plates using a Flying Reagent Dispenser. The plates were incubated at room temperature for 1 h. The fluorescence intensity in the plates was measured at 340 nm excitation and 665 & 620 nm emission by an Envision plate reader.
# On the % scale 0 is the no-effect control and ±100 the full control effect.
# Sequence of D(2) dopamine receptor (Homo sapiens) (P14416 whole entry, looked up): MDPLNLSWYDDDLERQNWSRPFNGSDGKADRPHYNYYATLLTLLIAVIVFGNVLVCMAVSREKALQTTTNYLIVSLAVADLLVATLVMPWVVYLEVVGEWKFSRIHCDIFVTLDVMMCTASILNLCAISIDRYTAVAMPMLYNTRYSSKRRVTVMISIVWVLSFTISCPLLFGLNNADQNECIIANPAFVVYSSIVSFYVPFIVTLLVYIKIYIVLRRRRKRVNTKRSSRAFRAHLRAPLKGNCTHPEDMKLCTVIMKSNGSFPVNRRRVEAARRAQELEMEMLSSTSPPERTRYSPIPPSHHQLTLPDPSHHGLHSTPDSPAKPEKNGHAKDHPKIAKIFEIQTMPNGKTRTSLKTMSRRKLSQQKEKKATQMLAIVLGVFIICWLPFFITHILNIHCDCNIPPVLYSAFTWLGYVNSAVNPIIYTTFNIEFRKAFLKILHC
Compound,activation,Potency
CCCCC(CC)C(=O)OCCOCCOCCOCCOC(=O)C(CC)CCCC (stereo not given),-0.796% (inactive),
CCCCCSCCCCC,3.11% (inactive),
CN(C)CCOc1ccccc1Cc1ccccc1,20.5% [at 42.5 µM] (inactive),
c1cc[c]([Bi]([c]2ccccc2)[c]2ccccc2)cc1,-3.92% (inactive),
O=C(c1ccccc1)C1CCC1,-5.08% (inactive),
CC(CN(CCN(CC(C)OCCO)CC(C)OCCO)CC(C)OCCO)OCCO (stereo not given),-0.106% (inactive),
COC(=O)CC(=O)C(C)(C)C,2.43% (inactive),
COc1cc(C(=O)NC2CCN(C)CC2)ccc1Nc1ncc2c(n1)N(C1CCCC1)CC(F)(F)C(=O)N2C,-0.983% (inactive),
CC1=CC=C(C(C)C)CC1,4.83% (inactive),
CC(C)c1c(C(=O)Nc2ccccc2)c(-c2ccccc2)c(-c2ccc(F)cc2)n1CC[C@@H](O)C[C@@H](O)CC(=O)O,,inactive
COC(=O)C(C)=O,3.99% (inactive),
CCOC(=O)c1nc(C(Cl)(Cl)Cl)n(-c2ccc(Cl)cc2Cl)n1,-0.806% (inactive),
CN(C/C=C/C#CC(C)(C)C)Cc1cccc2ccccc12,-15.2% [at 42.5 µM] (inactive),
Nc1ccn([C@@H]2O[C@H](CO)[C@@H](O)C2O)c(=O)n1 (stereo not given in full),-4.43% (inactive),
CC(C)CCCCCCOC(=O)C1CCCCC1C(=O)OCCCCCCC(C)C (stereo not given),-7.7% (inactive),
CC(=O)OCC=C(C)C,0.383% [at 42.5 µM] (inactive),
C#C[C@]1(O)CC[C@H]2[C@@H]3CCc4cc(OC5CCCC5)ccc4[C@H]3CC[C@@]21C,-8.78% [at 42.5 µM] (inactive),
COCCOC(=O)CC#N,-22% (inactive),
C/C=C/C(=O)C1=C(C)CCCC1(C)C,10.6% (inactive),
CC(=O)OCCC(C)CC(C)(C)C (stereo not given),-4.92% (inactive),

Compound,activation,Potency
CNCCC(Oc1ccc(C(F)(F)F)cc1)c1ccccc1 (stereo not given),,inactive
CC(C)=CC=O,1.94% (inactive),
Cn1c(NCCN(CCO)CCCc2ccc([N+](=O)[O-])cc2)cc(=O)n(C)c1=O,5.17% [at 42.5 µM] (inactive),
C1CCOC1,-1.34% (inactive),
CC(C)(C)c1cc(O)c(C(C)(C)C)cc1O,-11.8% (inactive),
CCS(=O)(=O)c1ccc(OC)c(C(=O)OC)c1,-1.52% [at 42.5 µM] (inactive),
Cc1ccc(S(=O)(=O)C(I)I)cc1,3.7% (inactive),
Nc1cc(Cl)cc(S(=O)(=O)O)c1O,3.72% (inactive),
NCCNC(=O)c1ccc(Cl)cn1,12.3% [at 42.5 µM] (inactive),
CCN(Cc1ccncc1)C(=O)C(CO)c1ccccc1 (stereo not given),-15.4% [at 42.5 µM] (inactive),
CC(C)NCC(O)COc1ccc(CC(N)=O)cc1 (stereo not given),-0.634% (inactive),
COC(=O)C1=C(C)NC(C)=C(C(=O)O[C@@H]2CCCN(Cc3ccccc3)C2)[C@@H]1c1cccc([N+](=O)[O-])c1,-9.29% [at 42.5 µM] (inactive),
C=CCOCC(O)CS(=O)(=O)O (stereo not given),0.0946% (inactive),
O=C(Nc1cccc(Cl)c1)OCC#CCCl,2.47% (inactive),
CC1CCN(CCCC(=O)c2ccc(F)cc2)CC1,-9.51% [at 42.5 µM] (inactive),
CCCNC(C)C(=O)Nc1c(C)csc1C(=O)OC (stereo not given),-1.49% [at 42.5 µM] (inactive),
CC(=O)Oc1ccc(C2(c3ccc(OC(C)=O)cc3)Oc3ccccc3NC2=O)cc1,2.1% [at 42.5 µM] (inactive),
Cc1ccccc1N=C(N)Nc1ccccc1C,-4.39% (inactive),
COC(Cc1ccccc1)OC,-1.47% (inactive),
Cc1nnc(SCC2=C(C(=O)O)N3C(=O)[C@@H](NC(=O)Cn4cnnn4)[C@H]3SC2)s1,-1.72% [at 42.5 µM] (inactive),
